In all, about 33,000 compounds went through this assay and about 70 (0.2%) were called active. No stated cut-off is given here; in the data, active means inhibition above about 30%; inactive means the rest. A selection follows.
The compounds below were run against Coagulation factor XII (Homo sapiens) (UniProt P00748) (assay: human FXIIa protease inhibitors, primary screen, biochemical, single well (AID 701;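 further: 0% = enzyme with vehicle only and 100% = no enzyme blank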)). Details: purified human FXIIa, AMC substrate fluorescence, 2 h; at 10 µM; hits give high values.
Chain of Coagulation factor XII (Homo sapiens) (P00748 20-372 limits assumed): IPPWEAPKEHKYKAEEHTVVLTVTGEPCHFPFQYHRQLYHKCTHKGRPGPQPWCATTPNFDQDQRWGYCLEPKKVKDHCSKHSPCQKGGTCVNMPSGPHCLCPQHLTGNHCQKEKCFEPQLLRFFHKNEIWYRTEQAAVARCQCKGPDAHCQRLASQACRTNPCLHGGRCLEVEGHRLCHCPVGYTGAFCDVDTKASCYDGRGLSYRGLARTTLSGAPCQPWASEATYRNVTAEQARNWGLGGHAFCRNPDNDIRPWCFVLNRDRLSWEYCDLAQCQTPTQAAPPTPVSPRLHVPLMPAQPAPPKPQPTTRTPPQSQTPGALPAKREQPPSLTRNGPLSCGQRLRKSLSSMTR
Chain of Coagulation factor XII (Homo sapiens) (P00748 373-615 limits assumed): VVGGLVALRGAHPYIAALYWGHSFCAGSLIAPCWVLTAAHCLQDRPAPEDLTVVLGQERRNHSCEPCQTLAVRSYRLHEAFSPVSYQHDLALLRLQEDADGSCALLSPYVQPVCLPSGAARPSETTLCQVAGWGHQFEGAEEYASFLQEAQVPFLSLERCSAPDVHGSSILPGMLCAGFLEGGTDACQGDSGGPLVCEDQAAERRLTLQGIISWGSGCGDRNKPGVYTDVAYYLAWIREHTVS

inhibition, inactive:
Cc1ccc(S(=O)(=O)/N=C(\CN2CCOCC2)N2CCOCC2)cc1 -13.1%
O=C(NCCCn1ccnc1)Nc1ccc(Cl)cc1Cl -12%
Cc1cccc(NC(=O)CSc2nnc(-c3ccco3)o2)c1 7.32%
CCOc1ccc(N(CC(=O)NC2CCCCCC2)S(=O)(=O)c2c(C)[nH]c(=O)[nH]c2=O)cc1 -0.15%
CCOc1ccc(NC(=O)c2ccccc2NS(C)(=O)=O)cc1 7.81%
COC(=O)CSc1nnc(-c2cccnc2)o1 4.99%
Cc1cccc(NC(=O)CSc2nc3c(c(=O)[nH]2)CCCC3)c1C 7.72%
CCc1ccc(CNC(=O)C2CC(=O)N(CCc3ccc(C)cc3)C2)cc1 (stereo unspecified) -0.05%
O=C(O)CCC(=O)N(Cc1cccs1)Cc1cccs1 -0.32%
Cn1c(SCC(=O)NC2CCCCC2)nnc1-c1cc2ccccc2o1 -0.46%
CC(=O)c1c(C)n(-c2ccc(N(C)C)cc2)c2ccc(OCC(N)=O)cc12 8.5%
OC(COc1cccc2ccccc12)CN1CCN(c2ccccn2)CC1 (stereo unspecified) 9.54%
CCCn1c(C(Cc2ccccc2)NC(=O)COC)nc2ccccc21 (stereo unspecified) 7.07%
Cn1cc(S(=O)(=O)N2CCN(c3ccc(F)cc3)CC2)c(=O)n(C)c1=O 3.88%
Cc1cc(NC(=O)CS(=O)(=O)c2cn(C)c3ccccc23)no1 3.14%
Cn1c(=O)[nH]c(=O)c2c1nc(N1CCN(CCO)CC1)n2CCSc1nc2ccccc2s1 0.63%
CC(C)CNC(=O)CC(c1ccccc1)c1c(O)ccc2ccccc12 (stereo unspecified) 1.86%
C#CCN(N(C)c1ncc(C(F)(F)F)cc1Cl)S(=O)(=O)c1ccc2ccccc2c1 3.08%
COC(=O)c1ccccc1NC(=O)Cc1ccccc1OC 1.04%
Cc1ccc(S(=O)(=O)N2CCC(C(=O)NCC3CCCO3)CC2)cc1 (stereo unspecified) 2.9%
O=C(CCCn1c(SCC(=O)c2ccccc2)nc2ccccc2c1=O)NCC1CCCO1 (stereo unspecified) 3.06%
Cc1ccc(NC(=O)CSCC(=O)N2CCOCC2)cc1 2.79%
Cc1ccc(C)c(N2C(=O)CS/C2=N\NC(=O)c2ccccc2Cl)c1 8.52%
O=C(CSCc1c(F)cccc1Cl)NCC1CCCO1 (stereo unspecified) 7.29%
COc1ccc(C)cc1NC(=O)CCS(=O)(=O)c1cccc2nonc12 -14.7%
CCCc1noc2c1/C(=N\O)CCC2 8.44%
Cc1ccc(/C=N/NC(=O)Cn2nc(C)c(Br)c2C)o1 5.02%
Cn1nnc(NC(=O)CSc2ncn[nH]2)n1 2.58%
Cc1ccc2cc(CCNC(=O)c3ccc4c(c3)OCO4)c(=O)[nH]c2c1 7.29%
CCOc1cc2[nH]c(=S)n(Cc3ccc(C(=O)NCCOC)cc3)c(=O)c2cc1OCC -2.63%
CCOC(=O)N1CCC(Nc2c(NCCCN3CCN(CC)CC3)c(=O)c2=O)CC1 -0.96%
COc1cc(OC)c(-n2c(C)cc(C=O)c2C)cc1Cl 3.21%
c1ccc(-n2nc3ccccc3n2)cc1 0.64%
CCOc1nc(NCCN2CCOCC2)nc(Nc2ccc(C)cc2)n1 2.85%
CCN(CC)CCn1c2ccc(Cl)cc2c2nc(C)sc21 5.85%
CCOC(=O)c1cnn(Cc2ccccc2Cl)c1N -0.31%
Cc1nc2c(-c3ccc(F)cc3)c(C)nn2c(C)c1CCC(=O)NCc1ccco1 2.8%
CCOC(=O)/C(C#N)=C\c1c(C)cc(C)c(COC(C)=O)c1C 14%
Cc1cc(NC(=O)CCC(=O)N(CC(=O)NCC2CCCO2)c2ccccc2C)no1 (stereo unspecified) 4.76%
CCC(C)NC(=O)CSC1=Nc2ccccc2C2=NC(CCC(=O)NCc3ccco3)C(=O)N12 (stereo unspecified) 5.92%
Cc1cc(S(=O)(=O)NC2CCCCC2)ccc1OCC(=O)NCc1cccnc1 -2.34%
O=P(c1ccc2c(c1)OCCO2)(N1CCOCC1)N1CCOCC1 -11.5%
COc1ccc(C2=NOC3(CC(=O)N(c4ccc(C)cc4)C3=O)C2)cc1 (stereo unspecified) 12.1%
CCOc1ccc(NC(=O)Nc2cc(C)on2)cc1 6.76%
O=C(NC1CCCCC1)C1CC(=O)N(CCc2ccccc2)C1 (stereo unspecified) 1.77%
O=C(NCc1ccccc1)[C@@H]1CSC2c3ccccc3C(=O)N21 (stereo partly specified) 0.72%
Cc1ccc(-n2c(=O)cc(N3CCN(Cc4ccccc4)CC3)[nH]c2=O)cc1 -11.3%
COCCn1c(SCc2nnc(-c3ccc(OC)c(OC)c3)o2)nc2sc3c(c2c1=O)CCC3 7.92%
Cc1csc(OCC(=O)Nc2ccc(C)c(C)c2)n1 7.64%
Cc1cccc(N2CCN(S(=O)(=O)c3ccc4[nH]c(=O)c(=O)[nH]c4c3)CC2C)c1 (stereo unspecified) 7.11%
CCCCCCOc1ccc(OC(=O)c2cccnc2)cc1 4.38%
CCc1ccccc1NC(=O)CN(C)S(=O)(=O)c1ccc2c(c1)c(=O)n(C)c(=O)n2C -0.9%
CCn1c(CC(=O)Nc2ccc(C)cc2)nnc1SCC(=O)Nc1nc(C)cs1 3%
CCCc1nnc(NC(=O)c2cccs2)s1 4.48%
Cn1c(=O)c2c(SCC(=O)N3CCOCC3)nc(C3CC3)nc2n(C)c1=O 5.78%
S=c1nccc(-c2cc(Cl)sc2Cl)[nH]1 3.01%
Cc1ccccc1CSCCNC(=O)c1ccc(Cl)c(S(=O)(=O)N2CCOCC2)c1 -1.19%
CC(C)(C)c1ccc(OC2=CS(=O)(=O)c3ccccc32)cc1 6.47%
CCOc1ccc(C(=O)NCCCN2CCCC2=O)cc1 6.23%
COC(=O)c1cc(NC(=O)C2C3C=CC(C3)C2C(=O)O)cc(C(=O)OC)c1 (stereo unspecified) -2.18%
N#CC1=C(N)N(c2ccccc2)C2=C(C(=O)CCC2)C1c1ccccc1 (stereo unspecified) 6.03%

From PubChem BioAssay AID701 (PCMD, 2007)
